Experimental data taken from PubChem BioAssay AID1159580 (chemical genetic matrix, 2015).
The whole screen tested about 5,500 compounds, of which about 2,000 (36%) were called active. Not shown: some 18% with an inconclusive outcome. No stated cut-off is given here; in the data, active means normalized growth mostly below about 0.91 (no sharp cut-off); inconclusive means no clear call, values can overlap the other calls; inactive means mostly above about 0.92. The list shows a part of the results.

Assay: chemical genetic growth profiling, strain panel (AID 1159580);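 further: tested at 20 µM; growth read once vehicle control cultures reached saturation at 30 °C; 1 = growth at the plate median or of vehicle wells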
Conditions: growth OD

Measured: normalized growth

C/C=C(/C)C(=O)O[C@@H]1[C@H](OC(C)=O)[C@@]2(CO)C(CC1(C)C)C1=CCC3[C@@]4(C)CC[C@H](O[C@@H]5O[C@H](C(=O)O)[C@@H](O[C@@H]6O[C@H](CO)[C@@H](O)[C@H](O)[C@H]6O)[C@H](O)[C@H]5O[C@@H]5O[C@H](CO)[C@@H](O)[C@H](O)[C@H]5O)[C@](C)(CO)C4CC[C@@]3(C)[C@]1(C)C[C@H]2O (some centres not stated)
inactive: S. cerevisiae deletion strains, locus YKL009W, strain mrt4, stronger effect = lower value 1.06 | S. cerevisiae deletion strains, locus YKL068W, stronger effect = lower value 1.01 | S. cerevisiae deletion strains, locus YKL085W, strain MDH1 (second series), stronger effect = lower value 1.06 | S. cerevisiae deletion strains, locus YKL085W, strain MDH1, stronger effect = lower value 1.06 | S. cerevisiae deletion strains, locus YKL160W, strain elf1, stronger effect = lower value 1.02 | S. cerevisiae deletion strains, locus YKR001C, strain vps1, stronger effect = lower value 1.01 | S. cerevisiae deletion strains, locus YKR026C, strain gcn3, stronger effect = lower value 0.99 | S. cerevisiae deletion strains, locus YKR091W, strain srl3, stronger effect = lower value 0.99 | S. cerevisiae deletion strains, locus YLL001W, strain dnm1, stronger effect = lower value 1.01 | S. cerevisiae deletion strains, locus YLL026W, stronger effect = lower value 0.988 | S. cerevisiae deletion strains, locus YLL041C, strain sdh2, stronger effect = lower value 0.983 | S. cerevisiae deletion strains, locus YLR027C, strain aat2, stronger effect = lower value 0.996 | S. cerevisiae deletion strains, locus YLR039C, strain RIC1, stronger effect = lower value 1.04 | S. cerevisiae deletion strains, locus YLR058C, strain SHM2, stronger effect = lower value 1.01 | S. cerevisiae deletion strains, locus YLR102C, strain apc9, stronger effect = lower value 1.02 | S. cerevisiae deletion strains, locus YLR113W, strain HOG1, stronger effect = lower value 0.967 | S. cerevisiae deletion strains, locus YLR221C, strain rsa3, stronger effect = lower value 1 | S. cerevisiae deletion strains, locus YLR258W, strain gsy2, stronger effect = lower value 0.981 | S. cerevisiae deletion strains, locus YLR262C, strain YPT6 (second series), stronger effect = lower value 1.01 | S. cerevisiae deletion strains, locus YLR262C, strain YPT6, stronger effect = lower value 1.08 | S. cerevisiae deletion strains, locus YLR268W, strain sec22, stronger effect = lower value 1.04 | S. cerevisiae deletion strains, locus YLR320W, strain mms22, stronger effect = lower value 0.973 | S. cerevisiae deletion strains, locus YLR330W, strain CHS5, stronger effect = lower value 1.01 | S. cerevisiae deletion strains, locus YLR342W, strain FKS1 (second series), stronger effect = lower value 1.05 | S. cerevisiae deletion strains, locus YLR342W, strain FKS1, stronger effect = lower value 0.988 | S. cerevisiae deletion strains, locus YLR357W, strain rsc2, stronger effect = lower value 0.984 | S. cerevisiae deletion strains, locus YLR370C, strain arc18, stronger effect = lower value 0.992 | S. cerevisiae deletion strains, locus YLR371W, strain rom2, stronger effect = lower value 1.03 | S. cerevisiae deletion strains, locus YLR384C, strain iki3, stronger effect = lower value 1 | S. cerevisiae deletion strains, locus YLR418C, strain cdc73, stronger effect = lower value 1 | S. cerevisiae deletion strains, locus YML016C, strain PPZ1, stronger effect = lower value 1.01 | S. cerevisiae deletion strains, locus YML032C, strain rad52, stronger effect = lower value 1.03 | S. cerevisiae deletion strains, locus YML120C, strain ndi1, stronger effect = lower value 1.01 | S. cerevisiae deletion strains, locus YML124C, strain tub3, stronger effect = lower value 1.02 | S. cerevisiae deletion strains, locus YMR058W, strain fet3, stronger effect = lower value 0.99 | S. cerevisiae deletion strains, locus YMR078C, strain ctf18, stronger effect = lower value 1.02 | S. cerevisiae deletion strains, locus YMR125W, strain sto1, stronger effect = lower value 0.959 | S. cerevisiae deletion strains, locus YMR129W, stronger effect = lower value 0.979 | S. cerevisiae deletion strains, locus YMR205C, strain PFK2, stronger effect = lower value 0.925 | S. cerevisiae deletion strains, locus YMR223W, strain ubp8, stronger effect = lower value 1.02 | S. cerevisiae deletion strains, locus YMR231W, strain pep5, stronger effect = lower value 0.973 | S. cerevisiae deletion strains, locus YMR307W, strain GAS1, stronger effect = lower value 1.08 | S. cerevisiae deletion strains, locus YNL067W, strain RPL9B, stronger effect = lower value 1.02 | S. cerevisiae deletion strains, locus YNL071W, strain lat1, stronger effect = lower value 1 | S. cerevisiae deletion strains, locus YNL183C, strain NPR1, stronger effect = lower value 0.969 | S. cerevisiae deletion strains, locus YNL209W, strain ssb2, stronger effect = lower value 0.988 | S. cerevisiae deletion strains, locus YNL233W, strain BNI4, stronger effect = lower value 1.01 | S. cerevisiae deletion strains, locus YNL248C, strain rpa49, stronger effect = lower value 1.02 | S. cerevisiae deletion strains, locus YNL250W, strain rad50, stronger effect = lower value 1.04 | S. cerevisiae deletion strains, locus YNL271C, strain bni1, stronger effect = lower value 1.03 | S. cerevisiae deletion strains, locus YNL298W, strain CLA4, stronger effect = lower value 1.01 | S. cerevisiae deletion strains, locus YNL307C, strain MCK1, stronger effect = lower value 1.03 | S. cerevisiae deletion strains, locus YNL322C, strain KRE1 (second series), stronger effect = lower value 0.983 | S. cerevisiae deletion strains, locus YNL322C, strain KRE1, stronger effect = lower value 1.01 | S. cerevisiae deletion strains, locus YNR049C, strain mso1, stronger effect = lower value 0.982 | S. cerevisiae deletion strains, locus YNR052C, strain pop2, stronger effect = lower value 1.02 | S. cerevisiae deletion strains, locus YOL006C, strain TOP1, stronger effect = lower value 0.991 | S. cerevisiae deletion strains, locus YOL012C, strain htz1 1.42 | S. cerevisiae deletion strains, locus YOL147C, strain pex11, stronger effect = lower value 1.02 | S. cerevisiae deletion strains, locus YOR001W, strain rrp6, stronger effect = lower value 0.992 | S. cerevisiae deletion strains, locus YOR061W, strain CKA2, stronger effect = lower value 1.01 | S. cerevisiae deletion strains, locus YOR069W, strain VPS5, stronger effect = lower value 1 | S. cerevisiae deletion strains, locus YOR070C, strain gyp1, stronger effect = lower value 1 | S. cerevisiae deletion strains, locus YOR080W, strain dia2, stronger effect = lower value 0.968 | S. cerevisiae deletion strains, locus YOR083W, strain WHI5, stronger effect = lower value 1.02 | S. cerevisiae deletion strains, locus YOR106W, strain vam3, stronger effect = lower value 1.01 | S. cerevisiae deletion strains, locus YOR136W, strain idh2, stronger effect = lower value 1.02 | S. cerevisiae deletion strains, locus YOR144C, strain elg1, stronger effect = lower value 1.02 | S. cerevisiae deletion strains, locus YOR184W, strain ser1, stronger effect = lower value 1.02 | S. cerevisiae deletion strains, locus YOR231W, strain MKK1, stronger effect = lower value 0.967 | S. cerevisiae deletion strains, locus YOR265W, strain rbl2, stronger effect = lower value 0.993 | S. cerevisiae deletion strains, locus YOR270C, strain vph1, stronger effect = lower value 0.883 | S. cerevisiae deletion strains, locus YOR290C, strain snf2, stronger effect = lower value 0.966 | S. cerevisiae deletion strains, locus YOR316C, strain cot1, stronger effect = lower value 1.02 | S. cerevisiae deletion strains, locus YPL051W, strain arl3, stronger effect = lower value 1.02 | S. cerevisiae deletion strains, locus YPL055C, strain LGE1, stronger effect = lower value 1 | S. cerevisiae deletion strains, locus YPL078C, strain atp4, stronger effect = lower value 1.01 | S. cerevisiae deletion strains, locus YPL106C, strain sse1, stronger effect = lower value 0.981 | S. cerevisiae deletion strains, locus YPL240C, strain hsp82, stronger effect = lower value 1.01 | S. cerevisiae deletion strains, locus YPL241C, strain CIN2, stronger effect = lower value 1 | S. cerevisiae deletion strains, locus YPL256C, strain CLN2, stronger effect = lower value 0.967 | S. cerevisiae deletion strains, locus YPR119W, strain clb2, stronger effect = lower value 1.03 | S. cerevisiae deletion strains, locus YPR141C, strain kar3, stronger effect = lower value 1.04 | S. cerevisiae deletion strains, locus YPR163C, strain tif3, stronger effect = lower value 1.02 | S. cerevisiae deletion strains, locus YPR167C, strain met16, stronger effect = lower value 1.02 | S. cerevisiae deletion strains, strain wtn01, stronger effect = lower value 1.02 | S. cerevisiae strains, strain wild type, stronger effect = lower value 1.01
